From PubChem
GPR151 activ: activators of human GPR151. Q8TDV0. PathHunter beta-arrestin GPR151 cells, luminescence. activation, % at 11.2 µM. 650,000 tested, 1% active; in the data active means activation above about 4.9%;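 further: 0% = median of compound wells and 100% = cells with positive control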
TEAD-YAP block: TEAD-YAP interaction inhibition | HEK-TIYL cells, TEAD-Gal4/YAP UAS-luciferase luminescence | inhibition, % at 9.12 µM | 640,000 tested, 1.4% active | AID 1259422; in the data active means inhibition above about 32%;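 further: 0% = median of test compound wells and 100% = reference inhibitor wells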
FBW7 act: activators of human E3 ligase FBW7; normalized activity (activation), % at 26.1 µM; AID 1259310; 650,000 tested, 0.13% active; AlphaScreen FBW7–phospho-cyclin E peptide binding, activator screen; Q969H0; in the data active means normalized activity above about 1.9%;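 further: purified mutant Fbw7 with reduced substrate affinity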
MITF inh: human MITF inhibition, primary screen; O75030; AlphaScreen MITF homodimerization, bead proximity signal; inhibition, % at 2.6 µM; 650,000 tested, 0.91% active; AID 1259374; in the data active means inhibition above about 50%;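 further: 0% = vehicle wells with protein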
GPR151 conf act: human GPR151 activation, confirmation screen; shares compounds with GPR151 activ; GPR151 PathHunter beta-arrestin cells, luminescence, 90 min; % of EA-reagent control over plate median; activation, % at 11.2 µM; 6,700 tested, under 10 active;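 active means mean percent activation across replicates above the confirmation screen cutoff of 4.91%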
GPR119 counter: activates human GPR119 in a GPR151 counter-screen; 6,700 tested, 0.3% active; shares compounds with GPR151 activ; GPR119 PathHunter beta-arrestin cells, luminescence, 90 min; 0 = compound-well median, 100 = enzyme-acceptor control; AID 1508611; activation, % at 11.2 µM;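 active means mean percent activation in the counterscreen above 29.09%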;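 further: counterscreen on off-target GPR119 to flag nonselective hits from the GPR151 activator screen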
Target sequence (Q8TDV5 whole entry, looked up): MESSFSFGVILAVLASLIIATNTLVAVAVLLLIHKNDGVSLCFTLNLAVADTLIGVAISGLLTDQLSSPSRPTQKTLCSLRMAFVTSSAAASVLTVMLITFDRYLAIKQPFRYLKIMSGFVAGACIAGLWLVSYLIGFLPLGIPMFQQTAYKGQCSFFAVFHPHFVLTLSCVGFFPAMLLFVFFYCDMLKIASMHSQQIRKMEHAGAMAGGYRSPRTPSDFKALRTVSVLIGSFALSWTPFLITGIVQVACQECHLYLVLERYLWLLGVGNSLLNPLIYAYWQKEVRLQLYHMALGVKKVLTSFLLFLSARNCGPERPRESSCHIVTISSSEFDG
* = called active by the depositor; . = not tested or not shown. Shown are actives, neighbours in structure and some others; about 3.5% of the full set was active somewhere.

SMILES	GPR151 activ	TEAD-YAP block	FBW7 act	MITF inh	GPR151 conf act	GPR119 counter
C[C@H]1O[C@@H](O[C@H]2[C@@H](O)C[C@H](O[C@H]3[C@@H](O)C[C@H](O[C@H]4CCC5(C)[C@H](CC[C@@H]6[C@@H]5C[C@@H](O)C5(C)C(C7=CC(=O)OC7)CCC65O)C4)O[C@@H]3C)O[C@@H]2C)C[C@H](O)[C@@H]1O (stereo partly drawn)	5.0*	.	0	-7	0	98*
COc1ccccc1NS(=O)(=O)c1ccc(SC)cc1	6.3*	2	0	4	-1	0
COc1ccc(-c2nc(SCC(=O)Nc3ccc4c(c3)OCO4)n[nH]2)cc1	6.5*	-19	0	-3	0	4
O=c1oc2c3c(ccc2c2c1CCC2)OCN(c1ccc(F)cc1)C3	5.1*	3	0	6	0	-12
CC1(C)CC(=O)C2(OC3=C(C(=O)CC(C)(C)C3)C2c2ccccc2)C(=O)C1 (stereo not drawn)	1	-8	0	-16	.	.
COc1cccc(N2C(=O)CC(N3CCN(c4ccccn4)CC3)C2=O)c1 (stereo not drawn)	5.1*	0	0	3	0	-6
COC(=O)c1ccc(C2NC(=O)NC(O)(C(F)(F)F)C2C(=O)c2ccc(F)cc2)cc1 (stereo not drawn)	6.2*	-3	0	-7	1	2
CCCCn1c(=O)c2c(nc3n(-c4ccc(C(=O)OCC)cc4)c(C)cn23)n(C)c1=O	5.6*	6	0	15	1	-10
C=CCn1c(SCC(=O)Nc2cccc([N+](=O)[O-])c2)nnc1-c1ccccc1O	1	31	0	-8	.	.
c1ccc(COc2ccc(OCCN3CCCC3)cc2)cc1	0	-21	0	6	.	.
CCOC(=O)C(CC)/C(C)=N\NC(=O)c1ccccc1[N+](=O)[O-] (stereo not drawn)	0	2	1	9	.	.
Cc1cccc(NC(=O)CSc2nc3c(c(=O)n2-c2ccc(F)cc2)SCC3)c1	6.5*	3	0	-13	0	-2
CC(C)NC(=O)c1cc(-c2ccc(Br)cc2)on1	-1	-57	1	13	.	.
CC12C=CC(C)(O1)C1C(=O)N(c3ccccc3)C(=O)C12 (stereo not drawn)	1	0	0	-7	.	.
COc1ccc(N2C(=O)CSC2c2cc3c(cc2Br)OCO3)cc1Cl (stereo not drawn)	1	-7	1	11	.	.
COc1ccc(NC(=O)c2cn(-c3ccccc3)nc2-c2ccc(Cl)cc2)cc1	-1	5	0	-6	.	.
COc1ccc(-c2noc(COc3ccc4c(c3)OCO4)n2)cc1	5.1*	3	1	9	0	-1
CC(=O)COc1cc2c(C)cc(=O)oc2cc1Cl	5.6*	7	0	-9	2	12
CC(=O)Nc1ccc(Nc2nc(-c3c(C)nc4ncccn34)cs2)cc1	0	-12	0	3	.	.
Cc1c(Cl)cccc1N1CC(c2nc3ccccc3[nH]2)CC1=O (stereo not drawn)	5.6*	8	0	-2	0	3
CCOC(=O)/C(=N/Nc1ccccc1Br)c1csc(N)n1	1	6	0	7	.	.
CC(C)c1nc(CNCc2c(C(=O)N3CCCN(C)CC3)nc3sccn23)cs1	6.9*	-1	0	10	0	1
COc1cc(/C=N/N2C(C)CCCC2C)cc(Br)c1O (stereo not drawn)	8.2*	1	0	-12	-1	-9
COc1cccc(CC(C#N)c2c(C#N)c(N)nc(N3CCOCC3)c2C#N)c1 (stereo not drawn)	0	-7	0	6	.	.
Cn1ncc2c(NCCc3ccc(Cl)cc3Cl)ncnc21	5.0*	28	0	1	3	35*
SMILES	GPR151 activ	TEAD-YAP block	FBW7 act	MITF inh	GPR151 conf act	GPR119 counter
CCOC(=O)N1CCc2c(sc(NC(=O)C3CCCCC3)c2C#N)C1	-1	3	0	7	.	.
O=C(CCc1nnc(CCc2c[nH]c3ccccc23)o1)NCC1CC1	5.4*	3	0	3	1	8
CC(=O)N1CCN(Cc2nc3cc(NC(=O)c4ccc(Cl)cc4)ccc3n2C)CC1	5.4*	-5	0	0	0	1
COc1ccc(CN2CCN(c3ccccc3)CC2)c(OC)c1OC	0	-7	0	27	.	.
COc1ccc2c(c1)sc(=NC(=O)CS(=O)(=O)c1ccc(F)cc1)n2C	5.8*	6	-1	4	1	8
Cn1c(=O)c2c(NC(=O)c3c(F)cccc3F)ccnc2n(C)c1=O	10*	1	0	6	-1	3
CCCCN(CC)C(=O)/C=C/c1cc(OC)c(OC)c(OC)c1	5.0*	-3	0	-7	0	-6
CCOC(=O)C1=C(C)N=c2s/c(=C/c3cnn(C)c3C)c(=O)n2C1c1ccc(Cl)cc1 (stereo not drawn)	0	6	0	9	.	.
COc1cc(S(=O)(=O)n2ccnc2)ccc1Br	5.7*	6	0	10	-1	0
O=C(Nc1cc(Cl)c(Cl)cc1Cl)c1cnc2n(c1=O)CCS2	7.7*	11	0	-7	0	9
CC(C)(C)C(=O)N1CCN(Cc2nc3ccccc3n2Cc2ccccc2)CC1	1	-25	0	13	.	.
CCSC1=NSC2=NC(=O)/C(=C\c3ccco3)C(=N)N12	1	-11	0	6	.	.
O=C(c1ccccc1F)N1CCN(Cc2ccccc2)CC1	-1	8	0	3	.	.
COC(=O)N/N=C/c1ccc(-c2ccc(F)cc2)o1	0	-25	0	8	.	.
Cc1ccccc1NC(=O)C(C)(C)N(Cc1ccco1)C(=O)C(C)Oc1cc(Cl)c(Cl)cc1Cl (stereo not drawn)	5.6*	-8	0	12	0	-8
COc1ccc(-c2noc(CN(C(=O)c3ccccc3F)C(C)C)n2)cc1	5.4*	-5	0	16	0	10
O=C(Nc1nccs1)c1ncoc1-c1cccs1	8.7*	5	0	-14	0	4
S=c1nc2ccc3[nH]s[nH]c3c2n1	-1	6	1	6	.	.
CCOC(=O)N1CCc2c(sc(NC(=O)CC)c2C(=O)Nc2cc(OC)ccc2OC)C1	1	15	0	1	.	.
O=C(NCc1ccccc1Cl)C1CCCN1C(=O)Nc1ccc(Cl)cc1 (stereo not drawn)	1	3	1	-4	.	.
Cc1c(C(=O)N2CCCC2)sc2ncn(Cc3ccccc3F)c(=O)c12	5.3*	7	0	2	1	16
O=C(CN1C(=O)c2cccc([N+](=O)[O-])c2C1=O)OCC(=O)c1ccccc1Cl	2	2	0	15	.	.
C/C(CC(=O)Nc1ccc2c(c1)OCO2)=N\NC(=O)C(=O)NC1CCCCC1	1	-2	0	-4	.	.
O=C(CSc1nnnn1-c1ccc(F)cc1F)N1CCOCC1	5.5*	-11	0	12	2	12
CCOC(=O)C1=CN(Cc2ccc(F)cc2)C=C(C(=O)OCC)C1c1ccc(OCc2ccccc2)c(OC)c1	14*	1	0	-26	0	7
COc1ccc(S(=O)(=O)N2CCN(c3ccccc3OC)CC2)cc1Cl	1	1	0	-10	.	.
